Assay [1] deals with Bile acid receptor (Homo sapiens) (UniProt Q96RI1). Briefly: ATG_FXR_TRANS: Attagene TRANS-FACTORIAL HepG2 Assay for Farnesoid X Receptor (FXR) (AID 2282979; active = hit-call score of the fitted dose curve at least 0.9, where 1 is the maximum;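 also: hits raise reporter mRNA above DMSO so AC50 marks FXR activation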). The following applies: HepG2 Attagene TRANS FXR-GAL4 reporter transcription. In a few lines:
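HepG2 cells were transiently transfected with GAL4-UAS reporters driven by chimeric NR-Gal4 proteins and dosed for 24 h. Reporter mRNA was quantified by RT-PCR, fluorescent labelling, HpaI digestion and capillary electrophoresis, with gain of signal scored versus DMSO.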

Assay [2] addresses Oxysterols receptor LXR-alpha (Homo sapiens) (UniProt Q13133). The assay is described as follows: ATG_LXRa_TRANS: Attagene TRANS-FACTORIAL HepG2 Assay for human Liver X Receptor alpha (LXRa) (AID 2282980; active = hit-call score of the fitted dose curve at least 0.9, where 1 is the maximum). The following applies: HepG2 Attagene TRANS reporter, LXRa transactivation. Summed up: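 HepG2 cells transiently transfected with GAL4-UAS reporter units for chimeric NR-Gal4 proteins, exposed to chemicals for 24 h. Reporter mRNA quantified by RT-PCR and capillary electrophoresis; gain of signal fitted relative to DMSO.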

Assay [3] concerns the target Oxysterols receptor LXR-beta (Homo sapiens) (UniProt P55055). The assay is described as follows: ATG_LXRb_TRANS: Attagene TRANS-FACTORIAL HepG2 Assay for human Liver X Receptor beta (LXRb) (AID 2282981; active = hit-call score of the fitted dose curve at least 0.9, where 1 is the maximum). The following applies: HepG2 Attagene TRANS GAL4-LXRb reporter, mRNA. In a few lines:
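HepG2 cells transiently transfected with GAL4-UAS reporter units for chimeric NR-Gal4 proteins, dosed for 24 h. Reporter transcripts measured by RT-PCR and capillary electrophoresis; gain-of-signal fitting relative to DMSO.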

The target of assay [4] is Nuclear receptor subfamily 4 group A member 2 (Homo sapiens) (UniProt P43354). The assay is described as follows: ATG_NURR1_TRANS: Attagene TRANS-FACTORIAL HepG2 Assay for human Nuclear Receptor Related Protein 1 (NURR1) (AID 2282985; active = hit-call score of the fitted dose curve at least 0.9, where 1 is the maximum). The following applies: HepG2 Attagene TRANS reporter, mRNA readout. Summed up:
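HepG2 cells transiently transfected with NURR1-Gal4 chimera and GAL4-UAS reporter units; after 24 hr compound exposure, reporter mRNA quantified by RT-PCR and capillary electrophoresis; gain of signal fitted against DMSO.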

The target of assay [5] is Transcriptional activator Myb (Homo sapiens) (UniProt P10242). The assay is described as follows: ATG_Myb_CIS: Attagene CIS-FACTORIAL HepG2 Assay for human Myeloblastosis (Myb) Proto-Oncogene Transcription Factor (AID 2282986). Conditions: HepG2 Attagene CIS-FACTORIAL Myb reporter transcription; actives raise or lower the signal. In a few lines:
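Using HepG2 liver cells bearing transiently transfected cis-promoter reporter constructs, the assay measures induction or loss of reporter mRNA after 24 hours of dosing. Detection used fluorescently labeled RT-PCR products separated by capillary electrophoresis.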

In assay [6] the target is Nuclear respiratory factor 1 (Homo sapiens) (UniProt Q16656). The assay is described as follows: ATG_NRF1_CIS: Attagene CIS-FACTORIAL HepG2 Assay for human Nuclear Respiratory Factor 1 (NRF1) Orphan Gene (AID 2282987). The following applies: HepG2 NRF1 cis-element reporter, Attagene multiplex; actives raise or lower the signal. Summed up: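 Reporter mRNA induction or loss in HepG2 cells after 24 h dosing; cis-regulated reporter constructs report endogenous transcription-factor activity. Quantified by RT-PCR/capillary electrophoresis fluorescence, DMSO-referenced.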
Sequence of Nuclear respiratory factor 1 (Homo sapiens) (Q16656 whole entry, looked up): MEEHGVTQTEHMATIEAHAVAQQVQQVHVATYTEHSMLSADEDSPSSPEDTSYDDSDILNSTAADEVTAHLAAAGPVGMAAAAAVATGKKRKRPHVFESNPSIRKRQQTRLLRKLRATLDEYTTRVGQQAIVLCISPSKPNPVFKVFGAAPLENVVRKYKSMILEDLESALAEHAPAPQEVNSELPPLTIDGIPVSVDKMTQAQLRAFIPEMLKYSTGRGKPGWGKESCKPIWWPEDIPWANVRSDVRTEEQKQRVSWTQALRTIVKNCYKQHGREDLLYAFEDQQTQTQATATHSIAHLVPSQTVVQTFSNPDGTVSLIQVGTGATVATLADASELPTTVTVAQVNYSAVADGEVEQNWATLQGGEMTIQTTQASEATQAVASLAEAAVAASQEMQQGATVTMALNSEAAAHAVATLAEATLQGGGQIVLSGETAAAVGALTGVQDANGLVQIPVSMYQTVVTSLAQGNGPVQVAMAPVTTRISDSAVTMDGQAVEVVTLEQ

Assay [7] in a line: ATG_NFI_CIS: Attagene CIS-FACTORIAL HepG2 Assay for human Nuclear Factor I (NFI) (AID 2282989). The following applies: HepG2 cis-regulatory reporter, NFI response element transcription; actives raise or lower the signal. Summed up:
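Cells: human liver HepG2, transiently transfected with promoter-regulated reporter transcription units. Exposure 24 h. Detection: fluorescent RT-PCR products separated by capillary electrophoresis, normalised to DMSO negative control.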

Assay [8] in a line: ATG_NF_kB_CIS: Attagene CIS-FACTORIAL HepG2 Assay for human Nuclear Factor Kappa B (NF-kB) (AID 2282991). The following applies: HepG2 Attagene cis-factorial NF-kB reporter mRNA; actives raise or lower the signal. In a few lines: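 DMSO served as negative control and baseline for bidirectional curve fitting. Transiently transfected HepG2 cells were dosed for 24 h, then reporter transcripts were measured by RT-PCR with capillary electrophoresis detection.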

The nature of assay [9]: ATG_NRF2_ARE_CIS: Attagene CIS-FACTORIAL HepG2 Assay for human Nuclear Factor Erythroid 2 Related Factor 2 (NFR2) response to Antioxidant Response Elements (ARE) (AID 2282992).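 As to AC50: reporter mRNA level measured by RT-PCR and capillary electrophoresis fluorescence.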 Conditions: HepG2 Attagene ARE/NRF2 reporter, transcription factor activity; actives raise or lower the signal. Summed up: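 HepG2 cells transiently transfected with multiplexed cis-regulated reporter transcription units measure endogenous transcription factor activity. Reporter mRNA at 24 h is quantified by RT-PCR, fluorescent labelling and capillary electrophoresis, with bidirectional fitting relative to DMSO.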

Assay [10] is described as follows: ATG_Oct_MLP_CIS: Attagene CIS-FACTORIAL HepG2 Assay for human Octamer-Binding Transcription Factor (Oct) (AID 2282993). Conditions: HepG2 Attagene cis-factorial Oct reporter, mRNA; actives raise or lower the signal. Summed up: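 HepG2, transient MRTU transfection, cis promoter elements; 24 h dosing; RT-PCR/CE fluorescence read-out of reporter mRNA; fit both directions vs DMSO.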

For assay [11], the target named is Cellular tumor antigen p53 (Homo sapiens) (UniProt P04637). The assay is described as follows: ATG_p53_CIS: Attagene CIS-FACTORIAL HepG2 Assay for human p53 Transcription Factor (AID 2282994). The following applies: HepG2 p53 cis-element reporter, Attagene mRNA; actives raise or lower the signal. In a few lines: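 HepG2 cells transiently transfected with multiplexed cis-regulated reporter transcription units read endogenous TF activity. After 24 h compound exposure, reporter mRNA was quantified by RT-PCR, fluorescent labelling, HpaI digestion and capillary electrophoresis; bidirectional fits versus DMSO baseline.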
Sequence of Cellular tumor antigen p53 (Homo sapiens) (P04637 whole entry, looked up): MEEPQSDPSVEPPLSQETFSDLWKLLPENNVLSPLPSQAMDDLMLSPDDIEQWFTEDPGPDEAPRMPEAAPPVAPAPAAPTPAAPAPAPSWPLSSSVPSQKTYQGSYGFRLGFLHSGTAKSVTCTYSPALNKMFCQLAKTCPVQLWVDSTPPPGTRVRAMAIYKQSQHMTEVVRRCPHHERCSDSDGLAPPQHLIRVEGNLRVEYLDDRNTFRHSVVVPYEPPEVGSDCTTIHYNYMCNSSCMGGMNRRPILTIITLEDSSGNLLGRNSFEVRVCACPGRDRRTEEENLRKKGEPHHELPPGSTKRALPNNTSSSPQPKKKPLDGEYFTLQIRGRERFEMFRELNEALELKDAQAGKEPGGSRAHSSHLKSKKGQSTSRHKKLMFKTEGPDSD

A short description of assay [12]: BSK_3C_TissueFactor: BioMAP Diversity Plus: 3C Assay for Tissue Factor Biomarker Activity (AID 2282997). The following applies: BioMAP 3C HUVEC, tissue factor biomarker readout; actives raise or lower the signal. In a few lines: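 HUVEC were treated 24 h, then surface tissue factor measured by ELISA and fitted bidirectionally against DMSO. Parallel SRB total-protein staining assessed overt cytotoxicity at the same time point.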

Assay [13] in a line: BSK_3C_uPAR: BioMAP Diversity Plus: 3C Assay for Urokinase-type plasminogen activator receptor (uPAR) Biomarker Activity (AID 2282998). The following applies: BioMAP 3C HUVEC, uPAR biomarker ELISA; actives raise or lower the signal. In a few lines:
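A multiplexed primary-cell system built on human umbilical vein endothelium was used, with chemical present for 24 h before reading. Cell-surface uPAR was detected by ELISA; signal change in either direction counted against DMSO.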
(In general: ELISA stands for enzyme-linked immunosorbent assay.)

Assay [14] in a line: ATG_M_06_TRANS: Attagene TRANS-FACTORIAL HepG2 Assay for M06 Transcription Factor (Internal Marker) (AID 2282983; active = hit-call score of the fitted dose curve at least 0.9, where 1 is the maximum;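 also: reporter transcript level by RT-PCR then capillary electrophoresis fluorescence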). Conditions: HepG2 Attagene TRANS M06 internal marker reporter. In a few lines: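 HepG2 cells transiently transfected with GAL4-UAS multiple reporter units, dosed 24 h. Reporter RNA reverse-transcribed, PCR-amplified, 6-FAM-labeled, HpaI-digested and quantified by capillary electrophoresis; this internal-marker signal fitted upward relative to DMSO.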

Assay [15] concerns the target Hepatocyte nuclear factor 4-alpha (Homo sapiens) (UniProt P41235). The assay is described as follows: ATG_HNF4a_TRANS: Attagene TRANS-FACTORIAL HepG2 Assay for human Hepatocyte Nuclear Factor 4 alpha (HNF4a) (AID 2282982; active = hit-call score of the fitted dose curve at least 0.9, where 1 is the maximum). The following applies: HepG2 HNF4a transactivation reporter, mRNA readout. In a few lines: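 HepG2 cells transiently transfected with HNF4a-Gal4 chimera and GAL4-UAS reporter units, dosed for 24 h. Reporter mRNA measured by RT-PCR, fluorescent primer extension and capillary electrophoresis; gain-of-signal fitted relative to DMSO.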

Assay [16] in a line: ATG_M_32_TRANS: Attagene TRANS-FACTORIAL HepG2 Assay for M32 Transcription Factor (Internal Marker) (AID 2282984; active = hit-call score of the fitted dose curve at least 0.9, where 1 is the maximum;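 also: transcript level of a background control reporter unit measured by RT-PCR and capillary electrophoresis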). Conditions: HepG2 Attagene TRANS M32 internal marker reporter. In a few lines: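 HepG2 cells transiently transfected with GAL4-UAS reporter units, dosed for 24 hours. Reporter mRNA quantified by RT-PCR, 6-FAM labelling, HpaI digestion and capillary electrophoresis; internal-marker signal fitted upward relative to DMSO.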

The target of assay [17] is Myc proto-oncogene protein (Homo sapiens) (UniProt P01106). Briefly: ATG_Myc_CIS: Attagene CIS-FACTORIAL HepG2 Assay for human Myelocytomatosis (Myc) Proto-Oncogene Transcription Factor (AID 2282990). The following applies: HepG2, Attagene cis-reporter transcription factor activity; actives raise or lower the signal. Summed up: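 Read-out: fluorescent reporter mRNA fragments resolved by capillary electrophoresis after RT-PCR. Human HepG2 liver cells carried transfected cis-element reporter units and were dosed for 24 h. Gain or loss of signal fitted relative to DMSO baseline.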
Sequence of Myc proto-oncogene protein (Homo sapiens) (P01106 whole entry, looked up, the tested form may be a part): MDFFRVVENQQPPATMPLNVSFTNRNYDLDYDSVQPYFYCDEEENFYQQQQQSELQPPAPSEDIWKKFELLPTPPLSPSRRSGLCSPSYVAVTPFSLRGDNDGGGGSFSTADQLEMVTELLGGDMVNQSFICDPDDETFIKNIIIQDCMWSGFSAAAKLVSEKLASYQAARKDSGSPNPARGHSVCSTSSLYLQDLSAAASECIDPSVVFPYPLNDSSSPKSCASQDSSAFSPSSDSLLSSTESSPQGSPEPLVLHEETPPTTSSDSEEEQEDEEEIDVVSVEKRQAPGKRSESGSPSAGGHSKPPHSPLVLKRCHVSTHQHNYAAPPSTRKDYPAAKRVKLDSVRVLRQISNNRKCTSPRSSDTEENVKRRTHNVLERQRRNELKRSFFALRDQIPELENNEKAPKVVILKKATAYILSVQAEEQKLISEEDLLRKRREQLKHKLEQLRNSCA

The target in assay [18] is Glucocorticoid receptor (Homo sapiens) (UniProt P04150). Briefly: ATG_GR_TRANS: Attagene TRANS-FACTORIAL HepG2 Assay for human Glucocorticoid Receptor (GR) (AID 2282978; active = hit-call score of the fitted dose curve at least 0.9, where 1 is the maximum;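 also: activators score as hits since higher reporter transcript over DMSO is fitted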). The following applies: HepG2 Attagene TRANS GR reporter, mRNA transcription. Summed up: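 Transiently transfected HepG2 cells express chimeric NR-GAL4 proteins acting on GAL4-UAS reporter units. Compounds are applied for 24 h. mRNA induction over DMSO is measured by capillary electrophoresis.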
Sequence of Glucocorticoid receptor (Homo sapiens) (P04150 whole entry, looked up, the tested form may be a part): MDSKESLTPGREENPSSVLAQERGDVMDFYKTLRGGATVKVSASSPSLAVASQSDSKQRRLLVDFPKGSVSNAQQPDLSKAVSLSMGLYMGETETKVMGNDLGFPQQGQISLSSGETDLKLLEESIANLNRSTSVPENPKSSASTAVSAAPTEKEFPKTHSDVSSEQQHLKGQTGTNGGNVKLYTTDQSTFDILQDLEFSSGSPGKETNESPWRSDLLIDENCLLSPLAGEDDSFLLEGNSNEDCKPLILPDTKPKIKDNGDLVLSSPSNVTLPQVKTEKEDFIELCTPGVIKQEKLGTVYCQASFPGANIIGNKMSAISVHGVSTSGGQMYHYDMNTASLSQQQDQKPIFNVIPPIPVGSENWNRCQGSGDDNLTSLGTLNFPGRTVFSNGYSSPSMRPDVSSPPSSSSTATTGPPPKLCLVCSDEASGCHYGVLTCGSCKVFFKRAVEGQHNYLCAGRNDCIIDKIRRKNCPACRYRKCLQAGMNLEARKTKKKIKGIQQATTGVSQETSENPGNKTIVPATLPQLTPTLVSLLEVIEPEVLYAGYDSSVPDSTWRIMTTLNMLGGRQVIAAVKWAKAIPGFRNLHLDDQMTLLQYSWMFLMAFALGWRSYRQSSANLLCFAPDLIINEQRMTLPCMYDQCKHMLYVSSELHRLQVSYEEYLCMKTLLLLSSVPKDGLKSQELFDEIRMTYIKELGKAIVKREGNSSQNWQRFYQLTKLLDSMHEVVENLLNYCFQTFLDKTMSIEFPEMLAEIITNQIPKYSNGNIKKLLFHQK

As a reminder, the AC50 is the midpoint of the concentration-response curve, whichever way the signal moves.

Results filed as inconclusive are left out. Calls of active or inactive are those of the source. The calls were made as follows, unless noted: active = hit-call score of the fitted dose curve at least 0.9, where 1 is the maximum; inactive = score below 0.9.

Sequence of Transcriptional activator Myb (Homo sapiens) (P10242 whole entry, looked up): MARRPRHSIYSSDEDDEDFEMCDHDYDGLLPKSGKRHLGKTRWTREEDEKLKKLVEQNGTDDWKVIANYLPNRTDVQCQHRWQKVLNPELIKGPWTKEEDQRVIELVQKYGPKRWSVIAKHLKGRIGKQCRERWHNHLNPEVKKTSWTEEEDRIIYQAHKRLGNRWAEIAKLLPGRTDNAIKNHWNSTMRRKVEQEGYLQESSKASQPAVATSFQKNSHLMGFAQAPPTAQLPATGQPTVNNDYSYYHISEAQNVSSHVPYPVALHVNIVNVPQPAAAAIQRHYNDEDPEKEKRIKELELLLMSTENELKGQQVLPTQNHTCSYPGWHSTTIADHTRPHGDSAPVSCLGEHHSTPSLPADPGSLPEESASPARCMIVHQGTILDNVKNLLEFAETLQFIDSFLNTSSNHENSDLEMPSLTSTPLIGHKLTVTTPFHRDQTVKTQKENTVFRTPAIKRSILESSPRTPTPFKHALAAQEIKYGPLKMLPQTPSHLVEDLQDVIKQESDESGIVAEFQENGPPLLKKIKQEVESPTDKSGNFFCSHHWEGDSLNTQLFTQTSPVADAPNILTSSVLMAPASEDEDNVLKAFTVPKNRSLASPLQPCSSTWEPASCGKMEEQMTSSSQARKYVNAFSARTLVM
Sequence of Oxysterols receptor LXR-beta (Homo sapiens) (P55055 whole entry, looked up, the tested form may be a part): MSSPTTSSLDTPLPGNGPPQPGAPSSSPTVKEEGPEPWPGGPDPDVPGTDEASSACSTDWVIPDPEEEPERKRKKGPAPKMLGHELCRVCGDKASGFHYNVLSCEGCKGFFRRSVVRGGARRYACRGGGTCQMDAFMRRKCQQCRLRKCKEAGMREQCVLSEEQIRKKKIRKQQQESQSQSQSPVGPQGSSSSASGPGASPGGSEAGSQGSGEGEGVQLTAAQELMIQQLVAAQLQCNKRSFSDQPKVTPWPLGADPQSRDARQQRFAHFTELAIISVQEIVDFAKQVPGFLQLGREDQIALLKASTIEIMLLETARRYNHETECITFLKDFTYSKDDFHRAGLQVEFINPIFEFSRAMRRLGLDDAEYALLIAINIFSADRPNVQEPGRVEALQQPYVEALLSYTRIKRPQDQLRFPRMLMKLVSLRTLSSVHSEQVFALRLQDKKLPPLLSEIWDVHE
Sequence of Hepatocyte nuclear factor 4-alpha (Homo sapiens) (P41235 whole entry, looked up, the tested form may be a part): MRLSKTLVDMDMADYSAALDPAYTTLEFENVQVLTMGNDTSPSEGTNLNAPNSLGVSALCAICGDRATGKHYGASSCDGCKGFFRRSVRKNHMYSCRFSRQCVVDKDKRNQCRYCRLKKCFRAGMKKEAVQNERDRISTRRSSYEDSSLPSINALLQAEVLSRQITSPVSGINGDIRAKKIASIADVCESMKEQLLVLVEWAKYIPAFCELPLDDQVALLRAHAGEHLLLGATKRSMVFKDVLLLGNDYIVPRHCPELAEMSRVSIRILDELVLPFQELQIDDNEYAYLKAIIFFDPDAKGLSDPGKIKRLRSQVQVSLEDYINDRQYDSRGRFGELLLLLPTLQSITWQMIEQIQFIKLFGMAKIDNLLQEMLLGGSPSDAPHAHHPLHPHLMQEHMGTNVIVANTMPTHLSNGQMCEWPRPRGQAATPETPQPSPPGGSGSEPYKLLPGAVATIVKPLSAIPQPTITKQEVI
Sequence of Oxysterols receptor LXR-alpha (Homo sapiens) (Q13133 whole entry, looked up, the tested form may be a part): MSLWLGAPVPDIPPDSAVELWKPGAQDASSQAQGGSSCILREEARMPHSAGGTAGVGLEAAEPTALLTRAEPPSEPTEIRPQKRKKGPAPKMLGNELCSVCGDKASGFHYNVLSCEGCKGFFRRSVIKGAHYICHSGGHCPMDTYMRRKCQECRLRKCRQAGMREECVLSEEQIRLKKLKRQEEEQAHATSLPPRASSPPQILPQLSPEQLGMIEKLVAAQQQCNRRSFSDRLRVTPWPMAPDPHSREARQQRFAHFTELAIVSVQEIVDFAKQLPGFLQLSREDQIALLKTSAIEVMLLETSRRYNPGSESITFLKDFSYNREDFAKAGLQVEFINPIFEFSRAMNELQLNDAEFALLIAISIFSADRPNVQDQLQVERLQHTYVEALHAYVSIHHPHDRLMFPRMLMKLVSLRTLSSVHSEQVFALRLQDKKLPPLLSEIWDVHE
Sequence of Nuclear receptor subfamily 4 group A member 2 (Homo sapiens) (P43354 whole entry, looked up, the tested form may be a part): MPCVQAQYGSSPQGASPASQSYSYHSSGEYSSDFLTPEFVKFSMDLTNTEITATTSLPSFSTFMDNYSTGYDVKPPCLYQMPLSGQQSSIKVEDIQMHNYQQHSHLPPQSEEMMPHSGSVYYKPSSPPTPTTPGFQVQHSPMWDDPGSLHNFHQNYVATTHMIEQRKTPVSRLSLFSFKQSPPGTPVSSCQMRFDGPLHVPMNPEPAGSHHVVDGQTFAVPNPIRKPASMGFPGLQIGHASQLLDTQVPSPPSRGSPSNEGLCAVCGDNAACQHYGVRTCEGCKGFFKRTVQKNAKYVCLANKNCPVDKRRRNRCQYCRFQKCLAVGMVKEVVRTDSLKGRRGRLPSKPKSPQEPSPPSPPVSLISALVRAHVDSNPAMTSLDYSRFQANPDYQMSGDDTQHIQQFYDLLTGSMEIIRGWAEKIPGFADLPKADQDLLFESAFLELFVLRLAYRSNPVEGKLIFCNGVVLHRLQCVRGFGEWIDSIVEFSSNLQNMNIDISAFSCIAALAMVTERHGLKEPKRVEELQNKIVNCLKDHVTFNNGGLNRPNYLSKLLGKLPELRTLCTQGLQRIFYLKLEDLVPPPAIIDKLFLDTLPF

Turning to `CNC(=O)Oc1cccc2ccccc12`, the call in assay [1], in assay [2], in assay [3], in [4], in assay [5] and in [6] was inactive. Also, the molecule was classed as inactive in [8], in assay [11], in [12] and in assay [13]. The AC50 is 74.5 µM (active) in assay [7], 15.6 µM (active) in assay [9] and 50 µM (active) in assay [10].
Regarding `COP(=O)(OC)O/C(C)=C/C(=O)N(C)C`, the outcome in [2], in assay [3], in assay [14], in assay [4], in [5] and in assay [6] was inactive. Besides, the molecule was called inactive in [7], in assay [8], in assay [9], in assay [10], in [11] and in [12]. Besides, the result in [13] was inactive.
On to `COC(=O)c1c(C(F)F)nc(C(F)(F)F)c(C2=NCCS2)c1CC(C)C`, for which the molecule was classed as inactive in [2], in [3], in assay [15], in assay [14], in [16] and in assay [4]. The call in assay [5], in assay [6], in assay [7], in assay [17], in assay [8] and in [11] was inactive. The outcome in [12] was inactive. Moreover, the figures for the AC50 in assay [9], in [10] and in assay [13] were 2.14 µM (active), 9.92 µM (active) and 33.4 µM (active), respectively.
Take `O=C(O)c1c(Cl)ccc2cc(Cl)cnc12`: the call in assay [3], in [5], in [6], in assay [7], in assay [8] and in assay [9] was inactive. Besides, the result in assay [10], in [12] and in [13] was inactive.
As to `Cc1ccc(N=CN(C)C=Nc2ccc(C)cc2C)c(C)c1`, the result in assay [18], in assay [3], in assay [14], in assay [5], in [6] and in assay [7] was inactive. Moreover, the molecule was classed as inactive in [9], in assay [10] and in [11]. The figures for the concentration at half-maximal activity (AC50) in assay [12] and in assay [13] were 32 µM (active) and 37.6 µM (active), respectively.
Consider `CC1(C)CON(Cc2ccccc2Cl)C1=O`, for which the call in [2], in assay [3], in assay [15], in assay [16], in assay [5] and in assay [6] was inactive. The molecule was called inactive in [7], in assay [17], in [8], in [10], in assay [11] and in assay [12]. The result in assay [13] was inactive. Moreover, the AC50 in assay [9] is 44.1 µM (active).
Turning to `COC(=O)N(C(=O)N1CO[C@@]2(C(=O)OC)Cc3cc(Cl)ccc3C2=N1)c1ccc(OC(F)(F)F)cc1`, the outcome in assay [18], in assay [3], in assay [15], in assay [16], in assay [4] and in assay [5] was inactive. Also, the outcome in [6], in assay [7], in assay [17], in [11], in [12] and in assay [13] was inactive. Besides, the values for the half-maximal activity concentration (AC50) in assay [9] and in assay [10] were 4.35 µM (active) and 1.71 µM (active), respectively.
Take `COc1ccc(-c2ccccc2)cc1NNC(=O)OC(C)C`: the result in [18], in assay [3], in [14], in assay [4], in assay [5] and in [6] was inactive. Also, the outcome in assay [7], in assay [8], in assay [11], in assay [12] and in assay [13] was inactive. In addition, the half-maximal activity concentration (AC50) in assay [9] was 6.71 µM (active); in assay [10] it was 0.882 µM (active).
As to `Clc1nc(Cl)nc(Nc2ccccc2Cl)n1`, the molecule was classed as inactive in [3], in assay [4], in assay [5], in assay [6], in [7] and in assay [17]. Also, the outcome in assay [8], in assay [10], in [11], in assay [12] and in assay [13] was inactive. In [9], the half-maximal activity concentration (AC50) is 29.4 µM (active).
With `CC1(C)C(C(=O)OC(C#N)c2cccc(Oc3ccccc3)c2)C1(C)C` (stereo unspecified), the outcome in [1], in assay [3], in [15], in assay [14], in assay [16] and in assay [4] was inactive. Besides, the result in assay [5], in assay [6], in [7], in assay [17], in [8] and in assay [10] was inactive. Also, the molecule was called inactive in [11], in [12] and in [13]. Besides, the AC50 in [9] is 0.913 µM (active).
